Measured values published in PubChem BioAssay (NCATS).
Records with an inconclusive call do not appear. The source made the active and inactive calls. Calls follow the shape of the dose curve; as a rule, active = well fitted inhibition curve with a large enough effect; inconclusive = small, poorly fitted or top-dose-only effect; inactive = flat fitted curve, though single readings scatter.

Key:
Assay in all cases: Cytotoxic Profiling of Annotated Libraries Using Quantitative High-Throughput Screening (AID 1296008); also: nearly all actives have a fitted effect of over 60% in size
Conditions in all cases: Five cell lines viability, CellTiter-Glo ATP luminescence, 48-72 h; max response: stronger effect = lower value
HEK293 = system: HEK293
How it was run: (§1)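 Compounds were pin-transferred onto cells and incubated 48 or 72 hr at 37 degree Celsius, 95% humidity. CellTiter-Glo was added, plates sat 10 min at room temperature, then ATP-coupled luminescence was imaged as the viability read-out.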

KB-3-1 = system: KB-3-1
How it was run: as §1

HaCat = system: HaCat
How it was run: as §1
% is scaled to controls: 0 for no effect and ±100 for the full control effect; potency is read from the fitted curve at half-maximal effect.

Cc1cc(C)c(Nc2ccnc(Nc3ccc(C#N)cc3)n2)c(C)c1
Potency (HEK293): 5.17 µM (active)
Potency (KB-3-1): 20.6 µM (active)

COc1cc(C(=O)NC2CCN(C)CC2)c(F)cc1Nc1ncc2c(n1)N(C1CCCC1)CC(F)(F)C(=O)N2C
Potency (HEK293): 0.0184 µM (active)
Potency (KB-3-1): 0.0103 µM (active)

O=C(c1cc2c(cc1F)OC(c1ccc(F)cc1)(c1ccc(Cl)cc1Cl)O2)N1CCOCC1 (stereo not drawn)
Potency (HEK293): 11.6 µM (active)
Potency (KB-3-1): 13 µM (active)

COCCN1CCN(Cc2ccc(-c3n[nH]c4c3C(=O)c3c(NC(=O)NN5CCOCC5)cccc3-4)cc2)CC1
Potency (HEK293): 0.206 µM (active)
Potency (HaCat): 0.231 µM (active)
Potency (KB-3-1): 0.146 µM (active)

CC(Oc1cc(-n2cnc3ccc(CN4CCN(C)CC4)cc32)sc1C(N)=O)c1ccccc1C(F)(F)F (stereo not drawn)
Potency (HEK293): 1.3 µM (active)
Potency (KB-3-1): 0.651 µM (active)

COc1c(Nc2ncc(Cl)c(N[C@H]3[C@@H](C(N)=O)[C@@H]4C=C[C@H]3C4)n2)ccc2c1CC[C@@H](N1CCOCC1)CC2
Potency (HEK293): 3.66 µM (active)
Potency (KB-3-1): 18.4 µM (active)

CNC(=O)c1ccccc1Nc1cc(Nc2ccc(N3CCOCC3)cc2OC)ncc1C(F)(F)F
Potency (HEK293): 6.51 µM (active)
max response (KB-3-1): -12.1% (inactive)

COC(=O)N[C@@H](C)CNc1nccc(-c2cn(C(C)C)nc2-c2cc(Cl)cc(NS(C)(=O)=O)c2F)n1
Potency (HEK293): 11.6 µM (active)
max response (KB-3-1): -3.34% (inactive)

COc1ccc(-c2ccc3c(N4CCOCC4)nc(N4CC(C)OC(C)C4)nc3n2)cc1CO (stereo not drawn)
Potency (HEK293): 1.16 µM (active)
Potency (KB-3-1): 1.64 µM (active)

Cc1ccc(C(=O)N(CCCN)C(c2nc3cc(Cl)ccc3c(=O)n2Cc2ccccc2)C(C)C)cc1 (stereo not drawn)
Potency (HEK293): 0.0092 µM (active)
Potency (KB-3-1): 0.0082 µM (active)

Cn1cc(S(=O)(=O)c2ccc(Cl)cc2)c2cccc(N3CCNCC3)c21
Potency (HEK293): 6.51 µM (active)
Potency (KB-3-1): 20.6 µM (active)

CN(C)CCCCC(=O)Nc1ccc(NC(=S)NC(=O)c2ccc(C(C)(C)C)cc2)cc1
Potency (HEK293): 6.51 µM (active)
Potency (KB-3-1): 14.6 µM (active)

Cc1ccc(S(=O)(=O)Nc2ccccc2N2CCCCC2)s1
Potency (HEK293): 18.4 µM (active)
max response (KB-3-1): -18.9% (inactive)

C#CC[C@H](c1nc2cc(Cl)ccc2c(=O)n1Nc1ccccc1)N(CCCN)C(=O)c1cccc(Cl)c1F
Potency (HEK293): 1.46 µM (active)
Potency (KB-3-1): 0.92 µM (active)

CC(=O)OC12COC1CC(O)C1(C)C(=O)C(O)C3=C(C)C(OC(=O)C(O)C(NC(=O)OC(C)(C)C)c4ccccc4)CC(O)(C(OC(=O)c4ccccc4)C21)C3(C)C (stereo not drawn)
max response (HEK293): -76.3% (inactive)
Potency (KB-3-1): 0.0018 µM (active)

NCc1ccc(Nc2ncc(F)c(Nc3ccccc3)n2)cc1
Potency (HEK293): 20.6 µM (active)
Potency (KB-3-1): 8.2 µM (active)

Cn1nnc(-c2ccc(-c3ccc(N4C[C@H](CO)OC4=O)cc3F)cn2)n1
max response (HaCat): -5.65% (inactive)
max response (KB-3-1): -14% (inactive)

N#Cc1ccc(-c2cnc3[nH]cc(NC(=O)c4cccnc4)c3c2)cc1
Potency (HEK293): 8.2 µM (active)
max response (KB-3-1): -24.8% (inactive)

O=C(NCc1cccc(O)c1)Nc1nc(-c2ccncc2)cs1
max response (HEK293): -21.2% (inactive)
max response (KB-3-1): -3.25% (inactive)

COC(=O)C1(C)c2[nH]c3ccccc3c2CCN1C(=O)CCl (stereo not drawn)
Potency (KB-3-1): 20.6 µM (active)

C[C@@H](Oc1cc(-n2cnc3ccc(OC4CCN(C)CC4)cc32)sc1C(N)=O)c1ccccc1C(F)(F)F
Potency (HEK293): 0.0411 µM (active)
Potency (KB-3-1): 0.0092 µM (active)

CN(C)c1nc(NC2CCC(NC(=O)c3ccc(F)c(F)c3)CC2)nc2ccccc12 (stereo not drawn)
Potency (HEK293): 16.4 µM (active)
Potency (KB-3-1): 23.1 µM (active)

CC(C)C(CO)Nc1nc(Nc2cc(N)cc(Cl)c2)c2ncn(C(C)C)c2n1 (stereo not drawn)
Potency (HEK293): 16.4 µM (active)
Potency (KB-3-1): 10.3 µM (active)

CCN(CC)CCN(Cc1ccc(-c2ccc(C(F)(F)F)cc2)cc1)C(=O)Cn1c(SCc2ccc(F)cc2)nc(=O)c2c1CCC2
Potency (HEK293): 3.66 µM (active)
Potency (KB-3-1): 20.6 µM (active)

O=C(Nc1ccc(Cl)cc1F)c1ccccc1O
Potency (HEK293): 16.4 µM (active)
Potency (KB-3-1): 13 µM (active)

CC(C)[C@@](C)(O)[C@@H]1CN(c2nc(-c3[nH]nc4ncccc34)c(F)cc2Cl)CCN1
Potency (HEK293): 13 µM (active)
Potency (KB-3-1): 20.6 µM (active)

N=c1nc2n(cc1F)C1OC(CO)C(O)C1O2 (stereo not drawn)
max response (KB-3-1): -7.19% (inactive)
